# Several values for one entry are separate records, joined by “and”; a condition that tells them apart may be missing. Identical values can stand only once. Results filed as inconclusive are left out. A call without a number means that no potency is given here. Activity calls are given as the source filed them. Unless noted, calls follow the shape of the dose curve; as a rule, active = well fitted curve in the direction sought with a large enough effect; inconclusive = small, poorly fitted or top-dose-only effect, or another doubt; inactive = no such curve, though single readings can be large; an effect the other way counts as inactive or inconclusive.
# Experiments:
# [1] = qHTS Assay for Identifying Gametocytocidal Compounds (AID 743244);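 also: actives lower the fluorescent signal which means gametocytes are killed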; conditions: P. falciparum 3D7 stage III-V gametocytes, alamarBlue, 72 h; max response: stronger effect = lower value
# Method in brief: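 A resazurin-based viability read-out was applied to mature P. falciparum gametocytes: 72 h compound treatment, then 24 h dye incubation, with falling fluorescence signalling gametocytocidal effect.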
# [2] = qHTS assay to identify small molecule inhibitors of chordoma cells - UCH-1 (AID 1259355); also: nearly all actives have a fitted effect of over 55% in size
# Method in brief: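 A 48hr growth-inhibition format: each drug tested at 15 concentrations together with added auranofin, camptothecin, doxorubicin, rubitecan and topotecan, with cell viability quantified as CellTiter-Glo luminescence.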
# [3] = qHTS assay to identify small molecule inhibitors of chordoma cells - UCH-2 (AID 1259356)
# [4] = qHTS assay for small molecule agonists of the antioxidant response element (ARE) signaling pathway measured by Nrf2-dependant transcriptional activity - cell viability counter screen (AID 720653; active = well fitted curve in the direction sought with a large enough effect in the repeat runs; an effect the other way counts as inactive or inconclusive); conditions: ARE-bla HepG2 viability, CellTiter-Glo ATP luminescence, 16 h; stronger effect = lower value
# Method in brief: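 ARE-bla HepG2 cells (2,000/well) rested 5 hrs at 37C/5% CO2, then exposed to compounds in DMSO for 16 hrs. Viability was read in the same wells as intracellular ATP by luminescence, 30 min at room temperature after reagent addition.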
# [5] = qHTS assay for cell viability of HEK293 cells (AID 743288); conditions: ATP luminescence (CellTiter-Glo), 18 h; max response: stronger effect = lower value; also: nearly all actives have a fitted effect of over 50% in size
# Method in brief: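 Quantitative high-throughput screen: compounds were pinned onto parental HEK293 cells (2,000 per well) after a minimum 5 h settling at 37 C, incubated 18 h at 37 C, and intracellular ATP measured by luciferase luminescence.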
# [6] = qHTS assay for cell viability of the p53RE-bla HCT-116 cell line (AID 743292); also: nearly all actives have a fitted effect of over 55% in size
# Method in brief: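 In this qHTS counter-screen, metabolically competent p53RE-bla HCT-116 cells were counted via their ATP content. Compounds were applied for 16 h at 37 C and luciferase-coupled luminescence was measured.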
# [7] = P-glycoprotein substrates identified in KB-8-5-11 adenocarcinoma cell line, qHTS therapeutic library screen (AID 1346987); conditions: outcome: dose series up to 44.5 µM unless noted; also: nearly all actives have a fitted effect of over 65% in size
# Method in brief: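 Luminescence from CellTiter-Glo, read 5 min after addition, quantified survival of KB-8-5-11 (P-gp-overexpressing) cells exposed to compounds for 72 h. AC50 was derived from concentration-response curves.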
# [8] = qHTS profiling of the MIPE4 collection as inhibitors of Plasmodium falciparum (3D7) proliferation (AID 743344; call rule not given here); conditions: P. falciparum 3D7 in erythrocytes, SYBR Green DNA fluorescence, 72 h; at 28.5 µM (top of the series)
# Method in brief: (§1)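 Parasite DNA was quantified by SYBR Green I fluorescence (ex 485, em 535 nm) after overnight lysis in saponin/Triton buffer at room temperature. Cultures at 0.3% parasitemia and 2.5% hematocrit were first exposed to compound for 72 h at 37 C; signals were normalised to artemisinin (0.29 uM) and vehicle wells.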
# [9] = qHTS profiling of the MIPE4 collection as inhibitors of Plasmodium falciparum (DD2) proliferation (AID 743345; call rule not given here); conditions: P. falciparum Dd2 in erythrocytes, SYBR Green DNA, 72 h; at 28.5 µM (top of the series)
# Method in brief: as §1
# [10] = qHTS profiling of the MIPE4 collection as inhibitors of Plasmodium falciparum (DD2) proliferation (Rep 2) (AID 743346; call rule not given here); conditions: P. falciparum Dd2 in erythrocytes, SYBR Green DNA, 72 h; at 28.5 µM (top of the series)
# Method in brief: as §1
# [11] = qHTS profiling of the MIPE4 collection as inhibitors of Plasmodium falciparum (HB3) proliferation (AID 743347; call rule not given here); conditions: P. falciparum HB3 in erythrocytes, SYBR Green DNA, 72 h; at 28.5 µM (top of the series)
# Method in brief: as §1
smiles,measurement,setting,value
C#C[C@]1(O)CC[C@H]2[C@@H]3CCC4=C(CCC(=O)C4)[C@H]3CC[C@@]21C,max response,[1],12.4% (inactive)
same,Potency,[2],inactive
same,Potency,[3],inactive
N[C@@H](Cc1cc(I)c(Oc2ccc(O)c(I)c2)c(I)c1)C(=O)O,max response,[4],-4.18% (inactive)
same,max response,[1],3.17% (inactive)
same,max response,[5],-8.83% (inactive)
same,outcome,[6],inactive
same,Potency,[2],inactive
same,Potency,[3],inactive
C=C[C@]1(C)C[C@@H](OC(=O)CSCCN(CC)CC)[C@]2(C)[C@H](C)CC[C@]3(CCC(=O)[C@H]32)[C@@H](C)[C@@H]1O,max response,[1],-4.45% (inactive)
same,Potency,[2],inactive
same,Potency,[3],inactive
CC(C)CCC[C@@H](C)[C@H]1CC(=O)C2=C3CC[C@H]4C[C@@H](O)CC[C@]4(C)[C@H]3CC[C@@]21C,max response,[1],5.28% (inactive)
same,Potency,[2],inactive
same,Potency,[3],inactive
CCN(CC)CCC(=O)N1c2ccccc2Sc2ccc(C(F)(F)F)cc21,max response,[1],-16% (inactive)
same,Potency,[2],inactive
same,Potency,[3],inactive
COc1ccccc1N1CCN(CCCC(=O)c2ccc(F)cc2)CC1,max response,[1],18% (inactive)
same,Potency,[2],inactive
same,Potency,[3],inactive
CO[C@H]1C[C@@H]2CC[C@@H](C)[C@@](O)(O2)C(=O)C(=O)N2CCCC[C@H]2C(=O)O[C@H]([C@H](C)C[C@@H]2CC[C@@H](OC(=O)C(C)(CO)CO)[C@H](OC)C2)CC(=O)[C@H](C)/C=C(\C)[C@@H](O)[C@@H](OC)C(=O)[C@H](C)C[C@H](C)/C=C/C=C/C=C/1C,max response,[1],-3.38% (inactive)
same,Potency,[2],inactive
same,Potency,[3],inactive
C=C1[C@H](CO)[C@@H](O)C[C@@H]1n1cnc2c(=O)[nH]c(N)nc21,max response,[1],18.1% (inactive)
same,Potency,[2],inactive
same,Potency,[3],inactive
O=C(O)c1ccc(NC(=O)[C@H](Cc2ccc(O)cc2)NC(=O)c2ccccc2)cc1,max response,[1],0.0398% (inactive)
same,Potency,[2],inactive
same,Potency,[7],inactive
NC(=O)C1c2ccccc2CCc2ccccc21,max response,[1],-4.56% (inactive)
same,Potency,[2],inactive
same,Potency,[7],inactive
FC(F)OC(Cl)C(F)(F)F (stereo not drawn),max response,[1],-3.13% (inactive)
same,Potency,[2],inactive
same,Potency,[7],inactive
COc1ccc(-c2noc(CC(=O)O)c2-c2ccc(OC)cc2)cc1,max response,[1],49.9% (inactive)
same,Potency,[2],inactive
same,Potency,[7],inactive
Cc1cccc(C)c1NC(=O)C1CCCCN1C (stereo not drawn),max response,[1],-1.88% (inactive)
same,Potency,[2],inactive
same,Potency,[7],inactive
COc1ccc(C(=O)CCC(=O)O)c2ccccc12,max response,[1],-11.7% (inactive)
same,Potency,[2],inactive
same,Potency,[7],inactive
C=CC[N@@+]12CC[C@@]34c5ccccc5N5/C=C6/[C@H]7C[C@H]8[C@@]9(CC[N@@+]8(CC=C)C/C7=C/CO)c7ccccc7N(/C=C(/[C@@H](C[C@@H]31)/C(=C\CO)C2)[C@H]54)[C@@H]69,max response,[1],4.55% (inactive)
same,Potency,[2],inactive
same,Potency,[7],inactive
CN(C)C=Nc1c(I)cc(I)c(CCC(=O)O)c1I,max response,[1],14.5% (inactive)
same,Potency,[2],inactive
same,Potency,[7],inactive
O=C(O)CN(CC(=O)O)CC1=CC2C(=CC1=O)Oc1cc(O)c(CN(CC(=O)O)CC(=O)O)cc1C21OC(=O)c2ccccc21 (stereo not drawn),Potency,[2],inactive
same,Potency,[7],inactive
COC1[C@@H](O[C@@H]2O[C@H](C)[C@@H](O[C@H]3C[C@@](C)(O)[C@H](OC(=O)CC(C)C)[C@H](C)O3)[C@H](N(C)C)[C@H]2O)[C@@H](CC=O)C[C@@H](C)[C@@H](O)/C=C/C=C/C[C@@H](C)OC(=O)C[C@H]1OC(C)=O (stereo partly drawn),Potency,[2],inactive
same,Potency,[7],inactive
COC1=C(OC)C(=O)C(C/C=C(\C)CC/C=C(\C)CC/C=C(\C)CC/C=C(\C)CC/C=C(\C)CC/C=C(\C)CC/C=C(\C)CC/C=C(\C)CC/C=C(\C)CCC=C(C)C)=C(C)C1=O,max response,[1],1.6% (inactive) and -2.73% (inactive)
same,Potency,[2],inactive
same,Potency,[7],inactive
Cc1cccc(C)c1NC(=O)NC1=CCCN1C,max response,[1],-1.59% (inactive)
same,Potency,[2],inactive
same,Potency,[7],inactive
CC/C(=C(/CC)c1ccc(OP(=O)(O)O)cc1)c1ccc(OP(=O)(O)O)cc1,max response,[1],-1.73% (inactive)
same,Potency,[2],inactive
same,Potency,[7],inactive
CC(=O)[C@H]1CC[C@H]2[C@@H]3C=CC4=CC(=O)CC[C@@]4(C)[C@H]3CC[C@]12C,"parasite growth, % of DMSO control",[8],84.6%
same,"parasite growth remaining, % of DMSO control (lower = more inhibition)",[9],96.9%
same,"parasite growth, % of control (lower = inhibition)",[10],165%
same,"growth, % of control",[11],95.1%
same,Potency,[2],inactive
same,Potency,[3],inactive
CC(C)=CCC/C(C)=C/C=C/C(C)=C/C=C/C(C)=C/C=C/C=C(C)/C=C/C=C(C)/C=C/C=C(\C)CCC=C(C)C,Potency,[3],inactive
same,Potency,[7],inactive
O=C(O)CCC/C=C\C[C@@H]1[C@@H](/C=C/[C@@H](O)COc2cccc(Cl)c2)[C@H](O)C[C@@H]1O,max response,[1],-3.1% (inactive)
same,Potency,[2],inactive
same,Potency,[7],inactive
NC(=O)[C@H]1O[C@@H](O)[C@H](O)[C@@H](O)[C@@H]1O,max response,[1],-1.37% (inactive)
same,Potency,[2],inactive
same,Potency,[7],inactive

# From PubChem BioAssay (NCATS)
